# Laboratory results from paper PMC7862700, “An all-to-all approach to the identification of sequence-specific readers for epigenetic DNA modifications on cytosine”.
# What was measured:
# Experiment in all cases: DAPPL (digital affinity profiling via proximity ligation, sequencing); 10 mM Tris-HCl pH 7.5, 50 mM NaCl, 1 mM DTT, 4% glycerol, room temperature, 30 min; GST-TFs on glutathione beads, 16-mer random dsDNA library, 0.1% formaldehyde crosslink after washing; high values mean tight binding
# FEV = target: T1, FEV (Homo sapiens, UniProt Q99581 1-238); settings: protein: recombinant; tags: N-terminal GST; dsDNA, one strand shown
# T1 sequence: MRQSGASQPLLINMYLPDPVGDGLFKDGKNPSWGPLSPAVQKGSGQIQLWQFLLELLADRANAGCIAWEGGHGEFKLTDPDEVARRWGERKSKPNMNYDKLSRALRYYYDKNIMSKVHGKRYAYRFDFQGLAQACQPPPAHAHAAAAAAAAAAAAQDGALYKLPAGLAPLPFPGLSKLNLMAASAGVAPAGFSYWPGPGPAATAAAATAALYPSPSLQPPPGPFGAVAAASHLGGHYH
# Outline: (§1)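 Binding signal is defined as a hexamer's read frequency for one factor over its frequency for the tag-only sample. To obtain reads, GST-fused human transcription factors were expressed in yeast, captured on glutathione beads, barcoded with DNA and pooled with that sample. Pools met 200 nmole of a 16-mer random double-stranded DNA library in Tris/NaCl/DTT/glycerol buffer for 30 min at room temperature before washing, 0.1% formaldehyde crosslinking, proximity ligation (BsaI/T4 ligase, 1 h, 37 °C), PCR and Illumina NextSeq500 sequencing.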
# ETV5 = ETV5 (Homo sapiens, UniProt P41161 1-510); settings: protein: recombinant; tags: N-terminal GST; dsDNA, one strand shown
# Outline: as §1
# HSF1 = HSF1 (Homo sapiens, UniProt Q00613 1-529); settings: protein: recombinant; tags: N-terminal GST; chain copies: 3; dsDNA, one strand shown
# Outline: as §1
# SPIC = target: T2, SPIC (Homo sapiens, UniProt Q8N5J4 1-248); settings: protein: recombinant; tags: N-terminal GST; dsDNA, one strand shown
# T2 sequence: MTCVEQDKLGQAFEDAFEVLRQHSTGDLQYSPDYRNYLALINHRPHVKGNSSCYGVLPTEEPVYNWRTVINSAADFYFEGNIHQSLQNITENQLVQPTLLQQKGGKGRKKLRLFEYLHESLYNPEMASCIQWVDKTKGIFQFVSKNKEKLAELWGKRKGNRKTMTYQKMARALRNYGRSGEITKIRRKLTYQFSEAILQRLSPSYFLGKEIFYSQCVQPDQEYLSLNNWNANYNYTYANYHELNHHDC
# Outline: as §1
# ELF4 = ELF4 (Homo sapiens, UniProt Q99607 1-663); settings: protein: recombinant; tags: N-terminal GST; dsDNA, one strand shown
# Outline: as §1
# ELK4 = target: T3, ELK4 (Homo sapiens, UniProt P28324-2 1-405); settings: protein: recombinant; tags: N-terminal GST; dsDNA, one strand shown
# T3 sequence: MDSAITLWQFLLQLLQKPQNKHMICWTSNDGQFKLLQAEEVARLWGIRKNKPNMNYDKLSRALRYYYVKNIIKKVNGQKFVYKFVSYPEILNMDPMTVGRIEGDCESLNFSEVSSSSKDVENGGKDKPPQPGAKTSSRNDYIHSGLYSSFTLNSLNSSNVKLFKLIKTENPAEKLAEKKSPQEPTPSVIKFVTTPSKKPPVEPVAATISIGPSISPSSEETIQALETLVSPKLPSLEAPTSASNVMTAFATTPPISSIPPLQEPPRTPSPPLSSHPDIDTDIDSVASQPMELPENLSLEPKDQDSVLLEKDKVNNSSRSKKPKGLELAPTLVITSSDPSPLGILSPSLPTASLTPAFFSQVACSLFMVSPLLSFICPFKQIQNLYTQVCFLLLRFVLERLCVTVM
# Outline: as §1
# ETV2 = target: T4, ETV2 (Homo sapiens, UniProt O00321 1-342); settings: protein: recombinant; tags: N-terminal GST; dsDNA, one strand shown
# T4 sequence: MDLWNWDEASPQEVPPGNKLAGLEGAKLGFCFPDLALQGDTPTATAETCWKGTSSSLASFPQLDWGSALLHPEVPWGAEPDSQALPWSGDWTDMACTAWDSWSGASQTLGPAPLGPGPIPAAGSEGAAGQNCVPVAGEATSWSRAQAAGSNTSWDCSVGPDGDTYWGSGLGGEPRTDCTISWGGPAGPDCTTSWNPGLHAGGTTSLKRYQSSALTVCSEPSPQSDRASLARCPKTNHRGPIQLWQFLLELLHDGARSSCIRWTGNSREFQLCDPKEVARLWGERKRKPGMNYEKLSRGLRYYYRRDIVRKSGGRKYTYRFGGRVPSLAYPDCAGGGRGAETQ
# Outline: as §1
# ELF3 = target: T5, ELF3 (Homo sapiens, UniProt P78545 1-371); settings: protein: recombinant; tags: N-terminal GST; dsDNA, one strand shown
# T5 sequence: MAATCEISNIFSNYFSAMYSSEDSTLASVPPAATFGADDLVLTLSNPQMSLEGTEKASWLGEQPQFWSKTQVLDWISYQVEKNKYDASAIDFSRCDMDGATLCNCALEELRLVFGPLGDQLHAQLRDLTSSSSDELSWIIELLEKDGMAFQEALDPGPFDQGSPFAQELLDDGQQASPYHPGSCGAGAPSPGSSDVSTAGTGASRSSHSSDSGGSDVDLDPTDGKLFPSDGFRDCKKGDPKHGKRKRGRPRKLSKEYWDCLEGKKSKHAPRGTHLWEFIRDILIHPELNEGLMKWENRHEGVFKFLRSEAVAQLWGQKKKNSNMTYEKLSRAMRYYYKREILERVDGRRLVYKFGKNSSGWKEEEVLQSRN
# Outline: as §1
# CRX = CRX (Homo sapiens, UniProt O43186 1-299); settings: protein: recombinant; tags: N-terminal GST; dsDNA, one strand shown
# Outline: as §1
# ETV1 = ETV1 (Homo sapiens, UniProt P50549 1-477); settings: protein: recombinant; tags: N-terminal GST; dsDNA, one strand shown
# Outline: as §1
# ERF = target: T6, ERF (Homo sapiens, UniProt P50548 1-548); settings: protein: recombinant; tags: N-terminal GST; dsDNA, one strand shown
# T6 sequence: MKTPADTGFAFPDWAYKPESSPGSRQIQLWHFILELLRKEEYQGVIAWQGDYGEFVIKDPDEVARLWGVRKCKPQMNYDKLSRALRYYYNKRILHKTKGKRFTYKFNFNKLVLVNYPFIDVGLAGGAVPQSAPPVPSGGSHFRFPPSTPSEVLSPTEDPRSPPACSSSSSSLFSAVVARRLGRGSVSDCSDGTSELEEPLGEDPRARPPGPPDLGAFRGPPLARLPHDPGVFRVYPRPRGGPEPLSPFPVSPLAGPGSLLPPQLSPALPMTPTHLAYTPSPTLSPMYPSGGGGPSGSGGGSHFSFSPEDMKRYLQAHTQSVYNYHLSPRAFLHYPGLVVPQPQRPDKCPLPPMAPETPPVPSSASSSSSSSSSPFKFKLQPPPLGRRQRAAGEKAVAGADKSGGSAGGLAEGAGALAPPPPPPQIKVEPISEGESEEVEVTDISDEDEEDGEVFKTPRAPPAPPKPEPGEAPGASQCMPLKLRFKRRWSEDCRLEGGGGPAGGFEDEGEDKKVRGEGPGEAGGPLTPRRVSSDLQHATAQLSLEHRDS
# Outline: as §1
# ETV3L = target: T7, ETV3L (Homo sapiens, UniProt Q6ZN32 1-361); settings: protein: recombinant; tags: N-terminal GST; dsDNA, one strand shown
# T7 sequence: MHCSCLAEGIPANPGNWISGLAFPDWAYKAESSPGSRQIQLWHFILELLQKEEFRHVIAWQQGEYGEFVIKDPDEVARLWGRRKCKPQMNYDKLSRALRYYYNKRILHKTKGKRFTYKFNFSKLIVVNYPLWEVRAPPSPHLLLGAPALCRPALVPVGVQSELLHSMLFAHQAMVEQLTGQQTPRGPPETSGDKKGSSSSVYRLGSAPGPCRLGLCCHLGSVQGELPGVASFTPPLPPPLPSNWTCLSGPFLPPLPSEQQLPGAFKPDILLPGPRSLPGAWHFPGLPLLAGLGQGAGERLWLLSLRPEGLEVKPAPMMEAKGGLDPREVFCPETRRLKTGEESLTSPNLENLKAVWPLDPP
# Outline: as §1
# ETS2 = target: T8, ETS2 (Homo sapiens, UniProt P15036 1-469); settings: protein: recombinant; tags: N-terminal GST; dsDNA, one strand shown
# T8 sequence: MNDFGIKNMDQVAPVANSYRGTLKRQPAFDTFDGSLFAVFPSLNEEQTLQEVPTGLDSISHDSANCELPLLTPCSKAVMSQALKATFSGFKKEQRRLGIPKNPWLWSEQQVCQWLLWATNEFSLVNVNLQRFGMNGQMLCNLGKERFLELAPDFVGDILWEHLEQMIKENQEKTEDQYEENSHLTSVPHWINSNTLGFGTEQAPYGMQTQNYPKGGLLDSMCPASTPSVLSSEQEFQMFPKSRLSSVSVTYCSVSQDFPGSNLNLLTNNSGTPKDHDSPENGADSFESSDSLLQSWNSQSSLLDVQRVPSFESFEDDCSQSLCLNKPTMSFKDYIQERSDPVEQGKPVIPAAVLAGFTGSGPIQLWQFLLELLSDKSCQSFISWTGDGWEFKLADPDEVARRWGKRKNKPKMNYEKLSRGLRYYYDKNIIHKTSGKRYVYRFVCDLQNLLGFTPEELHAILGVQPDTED
# Outline: as §1
# SPDEF = target: T9, SPDEF (Homo sapiens, UniProt O95238 1-335); settings: protein: recombinant; tags: N-terminal GST; dsDNA, one strand shown
# T9 sequence: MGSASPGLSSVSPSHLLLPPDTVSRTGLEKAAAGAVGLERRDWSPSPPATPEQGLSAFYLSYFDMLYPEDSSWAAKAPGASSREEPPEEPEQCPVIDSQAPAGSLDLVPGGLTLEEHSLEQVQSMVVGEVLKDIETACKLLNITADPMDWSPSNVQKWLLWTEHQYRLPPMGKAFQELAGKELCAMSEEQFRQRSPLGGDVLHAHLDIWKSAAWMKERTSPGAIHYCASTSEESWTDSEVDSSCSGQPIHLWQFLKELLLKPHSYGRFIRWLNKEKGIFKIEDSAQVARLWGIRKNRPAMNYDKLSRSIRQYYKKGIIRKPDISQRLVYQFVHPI
# Outline: as §1
# ETV7 = target: T10, ETV7 (Homo sapiens, UniProt Q9Y603 1-341); settings: protein: recombinant; tags: N-terminal GST; dsDNA, one strand shown
# T10 sequence: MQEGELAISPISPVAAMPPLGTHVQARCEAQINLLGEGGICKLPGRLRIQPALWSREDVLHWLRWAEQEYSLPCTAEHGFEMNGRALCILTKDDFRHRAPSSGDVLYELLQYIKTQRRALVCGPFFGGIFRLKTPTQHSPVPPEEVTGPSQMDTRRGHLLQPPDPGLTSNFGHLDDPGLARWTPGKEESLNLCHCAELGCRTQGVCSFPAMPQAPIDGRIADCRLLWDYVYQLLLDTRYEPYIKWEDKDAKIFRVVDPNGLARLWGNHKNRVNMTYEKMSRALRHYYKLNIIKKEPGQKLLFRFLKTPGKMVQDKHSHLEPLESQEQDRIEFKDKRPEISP
# Outline: as §1
# ELF5 = target: T11, ELF5 (Homo sapiens, UniProt Q9UKW6-2 1-255); settings: protein: recombinant; tags: N-terminal GST; dsDNA, one strand shown
# T11 sequence: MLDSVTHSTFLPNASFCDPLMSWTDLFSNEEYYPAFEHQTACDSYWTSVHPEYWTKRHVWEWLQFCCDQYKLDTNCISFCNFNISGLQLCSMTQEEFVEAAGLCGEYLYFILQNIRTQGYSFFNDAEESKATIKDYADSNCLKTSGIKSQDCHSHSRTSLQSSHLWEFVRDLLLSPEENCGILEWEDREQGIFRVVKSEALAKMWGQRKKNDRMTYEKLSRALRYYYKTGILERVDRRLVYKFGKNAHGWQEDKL
# Outline: as §1
# ETV3 = target: T12, ETV3 (Homo sapiens, UniProt P41162-2 1-143); settings: protein: recombinant; tags: N-terminal GST; dsDNA, one strand shown
# T12 sequence: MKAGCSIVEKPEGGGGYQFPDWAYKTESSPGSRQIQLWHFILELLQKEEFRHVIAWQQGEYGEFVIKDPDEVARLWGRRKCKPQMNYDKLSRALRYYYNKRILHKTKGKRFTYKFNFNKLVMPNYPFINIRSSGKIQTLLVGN
# Outline: as §1
# ETV6 = ETV6 (Homo sapiens, UniProt P41212 1-452); settings: protein: recombinant; tags: N-terminal GST; dsDNA, one strand shown
# Outline: as §1
# Chain of CRX (O43186 whole entry): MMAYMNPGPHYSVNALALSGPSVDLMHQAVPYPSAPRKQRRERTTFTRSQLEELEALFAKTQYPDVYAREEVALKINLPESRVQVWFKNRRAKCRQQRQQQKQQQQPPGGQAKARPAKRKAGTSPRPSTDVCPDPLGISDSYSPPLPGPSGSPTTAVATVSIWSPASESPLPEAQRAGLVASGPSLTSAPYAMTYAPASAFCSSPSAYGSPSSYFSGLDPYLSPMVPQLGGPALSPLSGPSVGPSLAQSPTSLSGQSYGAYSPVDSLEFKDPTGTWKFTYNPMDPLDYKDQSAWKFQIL
# Chain of ELF4 (Q99607 whole entry): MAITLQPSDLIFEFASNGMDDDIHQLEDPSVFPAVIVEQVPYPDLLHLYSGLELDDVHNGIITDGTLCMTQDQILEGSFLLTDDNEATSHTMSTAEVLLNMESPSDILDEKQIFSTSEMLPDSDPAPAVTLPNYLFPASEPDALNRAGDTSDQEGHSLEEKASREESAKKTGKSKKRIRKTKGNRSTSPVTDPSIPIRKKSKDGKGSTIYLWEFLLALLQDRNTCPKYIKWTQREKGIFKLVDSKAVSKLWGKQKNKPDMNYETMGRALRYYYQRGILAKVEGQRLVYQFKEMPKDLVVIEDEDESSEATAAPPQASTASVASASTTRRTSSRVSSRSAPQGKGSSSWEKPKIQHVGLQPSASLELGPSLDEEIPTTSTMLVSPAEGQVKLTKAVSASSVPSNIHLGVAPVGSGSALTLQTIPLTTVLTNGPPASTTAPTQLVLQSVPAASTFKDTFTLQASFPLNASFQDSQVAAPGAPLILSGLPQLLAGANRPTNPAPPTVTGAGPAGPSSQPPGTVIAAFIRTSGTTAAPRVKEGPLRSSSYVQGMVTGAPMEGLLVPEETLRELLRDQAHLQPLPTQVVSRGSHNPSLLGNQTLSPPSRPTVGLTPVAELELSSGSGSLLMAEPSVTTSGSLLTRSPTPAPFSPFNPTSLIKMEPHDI
# Chain of HSF1 (Q00613 whole entry): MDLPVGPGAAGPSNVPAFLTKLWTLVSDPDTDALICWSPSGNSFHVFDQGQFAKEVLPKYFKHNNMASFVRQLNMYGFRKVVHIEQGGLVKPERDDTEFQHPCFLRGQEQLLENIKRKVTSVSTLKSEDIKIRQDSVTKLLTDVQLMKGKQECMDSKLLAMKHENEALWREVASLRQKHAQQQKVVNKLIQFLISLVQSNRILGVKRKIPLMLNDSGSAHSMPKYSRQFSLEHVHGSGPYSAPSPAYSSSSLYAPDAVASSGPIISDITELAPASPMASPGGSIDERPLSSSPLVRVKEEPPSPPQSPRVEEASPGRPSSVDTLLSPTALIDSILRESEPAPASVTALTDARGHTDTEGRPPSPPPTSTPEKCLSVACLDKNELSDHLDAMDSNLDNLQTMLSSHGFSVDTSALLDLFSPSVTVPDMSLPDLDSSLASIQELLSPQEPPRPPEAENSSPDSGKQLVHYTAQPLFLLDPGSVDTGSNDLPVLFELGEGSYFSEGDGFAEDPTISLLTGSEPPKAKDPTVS
# Chain of ETV6 (P41212 whole entry): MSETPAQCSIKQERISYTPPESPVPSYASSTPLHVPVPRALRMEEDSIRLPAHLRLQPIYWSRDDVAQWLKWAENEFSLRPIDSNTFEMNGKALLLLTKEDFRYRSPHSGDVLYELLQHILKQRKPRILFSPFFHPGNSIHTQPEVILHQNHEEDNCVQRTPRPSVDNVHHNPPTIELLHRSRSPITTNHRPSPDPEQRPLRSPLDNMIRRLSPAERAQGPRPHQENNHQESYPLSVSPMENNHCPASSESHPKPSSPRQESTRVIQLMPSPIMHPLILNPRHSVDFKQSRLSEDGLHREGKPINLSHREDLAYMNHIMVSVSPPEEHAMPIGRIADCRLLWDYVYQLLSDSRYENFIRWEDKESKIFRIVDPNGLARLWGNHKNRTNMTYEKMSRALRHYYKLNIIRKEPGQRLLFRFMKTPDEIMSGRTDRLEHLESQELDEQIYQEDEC
# Chain of ETV1 (P50549 whole entry): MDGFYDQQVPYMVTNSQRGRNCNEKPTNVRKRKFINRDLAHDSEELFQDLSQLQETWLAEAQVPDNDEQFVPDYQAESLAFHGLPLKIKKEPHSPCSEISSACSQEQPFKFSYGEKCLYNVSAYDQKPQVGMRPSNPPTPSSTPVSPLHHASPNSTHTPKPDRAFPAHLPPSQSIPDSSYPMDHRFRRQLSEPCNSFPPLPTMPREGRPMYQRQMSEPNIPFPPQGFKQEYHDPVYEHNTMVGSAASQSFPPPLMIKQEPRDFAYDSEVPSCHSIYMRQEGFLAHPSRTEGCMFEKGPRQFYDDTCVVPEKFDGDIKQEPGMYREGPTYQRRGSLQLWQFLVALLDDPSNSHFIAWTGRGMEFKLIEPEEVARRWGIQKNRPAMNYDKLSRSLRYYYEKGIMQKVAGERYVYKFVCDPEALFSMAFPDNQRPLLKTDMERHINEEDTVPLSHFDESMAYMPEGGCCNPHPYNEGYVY
# Chain of ETV5 (P41161 whole entry): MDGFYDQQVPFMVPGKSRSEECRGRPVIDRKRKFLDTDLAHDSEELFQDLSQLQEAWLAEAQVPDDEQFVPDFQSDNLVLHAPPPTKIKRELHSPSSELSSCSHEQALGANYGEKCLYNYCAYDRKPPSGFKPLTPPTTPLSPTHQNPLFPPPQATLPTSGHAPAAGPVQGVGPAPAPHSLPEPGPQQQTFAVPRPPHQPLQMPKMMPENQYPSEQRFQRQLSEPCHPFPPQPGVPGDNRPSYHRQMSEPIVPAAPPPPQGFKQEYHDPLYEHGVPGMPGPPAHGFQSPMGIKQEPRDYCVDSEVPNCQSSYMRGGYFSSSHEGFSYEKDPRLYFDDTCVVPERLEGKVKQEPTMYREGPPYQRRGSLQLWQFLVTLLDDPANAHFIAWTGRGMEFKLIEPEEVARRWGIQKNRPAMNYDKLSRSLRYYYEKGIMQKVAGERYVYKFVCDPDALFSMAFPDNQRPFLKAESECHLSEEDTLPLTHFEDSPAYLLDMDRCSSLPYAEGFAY
sequence,measurement,setting,value
CTGAAC,binding signal,FEV,"1.35 fold enrichment (6-mer frequency, TF over GST control)"
same,binding signal,ETV5,"1.41 fold enrichment (6-mer frequency, TF over GST control)"
same,binding signal,HSF1,"1.33 fold enrichment (6-mer frequency, TF over GST control)"
same,binding signal,SPIC,"1.31 fold enrichment (6-mer frequency, TF over GST control)"
same,binding signal,ELF4,"1.3 fold enrichment (6-mer frequency, TF over GST control)"
same,binding signal,ELK4,"1.44 fold enrichment (6-mer frequency, TF over GST control)"
same,binding signal,ETV2,"1.35 fold enrichment (6-mer frequency, TF over GST control)"
same,binding signal,ELF3,"1.44 fold enrichment (6-mer frequency, TF over GST control)"
same,binding signal,CRX,"1.23 fold enrichment (6-mer frequency, TF over GST control)"
same,binding signal,ETV1,"1.43 fold enrichment (6-mer frequency, TF over GST control)"
same,binding signal,ERF,"1.33 fold enrichment (6-mer frequency, TF over GST control)"
same,binding signal,ETV3L,"1.3 fold enrichment (6-mer frequency, TF over GST control)"
same,binding signal,ETS2,"1.32 fold enrichment (6-mer frequency, TF over GST control)"
same,binding signal,SPDEF,"1.47 fold enrichment (6-mer frequency, TF over GST control)"
same,binding signal,ETV7,"1.21 fold enrichment (6-mer frequency, TF over GST control)"
same,binding signal,ELF5,"1.41 fold enrichment (6-mer frequency, TF over GST control)"
same,binding signal,ETV3,"1.47 fold enrichment (6-mer frequency, TF over GST control)"
same,binding signal,ETV6,"1.29 fold enrichment (6-mer frequency, TF over GST control)"
